PubChem BioAssay AID1861 (The Scripps Research Institute Molecular Screening Center, 2009)
About 3,100 (1.1%) of roughly 290,000 compounds were called active. Rule as the data show it: active = inhibition above about 16% (passing the limit was not always enough); inactive = the rest. The full list was thinned out, with actives kept by preference.

target: Neuropeptides B/W receptor type 1 (Homo sapiens) (UniProt P48145); experiment: GPR7 receptor antagonists, primary screen, cell-based, fluorescence, single concentration (AID 1861); conditions: GPR7-expressing cells, fluorescence antagonist assay; at 4.4 µM; active compounds read high;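 also: cells stimulated with the agonist NPW; 0% = agonist with vehicle and 100% = vehicle without agonist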
Sequence (P48145 whole entry, looked up): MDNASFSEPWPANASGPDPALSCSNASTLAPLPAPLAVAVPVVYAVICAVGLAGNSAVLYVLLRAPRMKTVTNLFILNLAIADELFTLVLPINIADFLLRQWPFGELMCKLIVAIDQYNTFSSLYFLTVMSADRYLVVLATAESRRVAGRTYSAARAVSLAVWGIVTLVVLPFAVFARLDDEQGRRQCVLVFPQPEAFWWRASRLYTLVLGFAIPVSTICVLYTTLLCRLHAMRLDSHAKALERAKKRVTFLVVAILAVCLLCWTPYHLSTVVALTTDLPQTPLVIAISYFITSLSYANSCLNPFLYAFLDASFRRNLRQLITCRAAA

| SMILES | inhibition |
| --- | --- |
| COCCNC(=O)C(c1ccc(C)o1)N(Cc1ccccc1)C(=O)Cn1nnc2ccccc21 (stereo unspecified) | -3% (inactive) |
| Cc1ccc(NC(=O)CN2C(=O)NC(C)(c3ccc(Cl)cc3)C2=O)c(Br)c1 (stereo unspecified) | 22.3% (active) |
| Fc1ccc2[nH]c3c(N4CCSCC4)ncnc3c2c1 | -5.82% (inactive) |
| CN(C)c1ccc(Nc2c3c4c(cccc4n(C)c2=O)C(=O)c2ccccc2-3)cc1 | -1.09% (inactive) |
| COC(=O)CCC(=O)N1CCCC(CO)(Cc2ccccc2)C1 (stereo unspecified) | -0.55% (inactive) |
| O=C(c1ccccc1)N1CCN(C(=O)c2cc3nc(-c4ccccc4)cc(C(F)(F)F)n3n2)CC1 | -7.13% (inactive) |
| COC(=O)CN1C(=O)[C@H]2[C@@H](/C=C/c3ccccc3)N3C(=O)CN(CC4CC4)C(=O)[C@@]3(Cc3ccccc3)[C@H]2C1=O | -2.59% (inactive) |
| Cc1cccc(CS(=O)(=O)c2ncc(Cl)c(C(=O)Nc3ccc(F)cc3)n2)c1 | 39.8% (active) |
| CCOC(=O)C1(CCOc2ccccc2)CCN(Cc2cc(OC)cc(OC)c2)CC1 | 15.4% (inactive) |
| CN1CCNC(=O)C1CC(=O)NCCC1=CCCCC1 (stereo unspecified) | 18.4% (active) |
| COc1ccc(OCc2nnc3n2N=C(c2ccccc2)C(CC(=O)O)S3)cc1 (stereo unspecified) | -5.82% (inactive) |
| CCCCCCCCCCOC(=O)Cn1c(COc2ccc(C)cc2)[n+](C)c2ccccc21 | 19.5% (inactive) |
| COc1ccc(CC(NC(C)=O)C(=O)NC2CCN(C(=O)c3ccc(OC)c(OC)c3)CC2)cc1OC (stereo unspecified) | 1.05% (inactive) |
| COc1ccc(NC(=O)c2cc(-c3ccc(C)cc3)on2)cc1 | -12.6% (inactive) |
| Cc1ccc(NC(=O)CSc2nc(CSc3ccc(C)cc3)cc(=O)[nH]2)cc1 | -13.7% (inactive) |
| CCc1c(C)nc2c(-c3ccccc3)c(C)nn2c1Nc1ccc(NC(C)=O)cc1 | 27.4% (active) |
| Cc1ccc(NC(=S)N(CCN2CCCCC2)Cc2ccco2)cc1C | 0.11% (inactive) |
| CN(Cc1c(F)cccc1Cl)S(=O)(=O)c1cccs1 | -1.36% (inactive) |
| COc1ccccc1CNC(=O)c1ccc(N(C)S(=O)(=O)c2ccc(C)cc2)cc1 | -3.56% (inactive) |
| COc1ccc(C(C(=O)NC2CCCCC2)N(C(=O)Cc2c[nH]c3ccccc23)c2ccccc2)cc1OC (stereo unspecified) | -5.99% (inactive) |
| Cc1cccc(C2C3=C(CCCC3=O)N=C3c4ccccc4C(=O)C32)c1 (stereo unspecified) | -14.3% (inactive) |
| O=C(CCc1ccccc1)Nc1ccc(NC(=O)C2CCCCC2)nc1 | 14% (inactive) |
| Cn1c(Nc2ccccc2)cc(=O)n(C)c1=O | 19.8% (inactive) |

| SMILES | inhibition |
| --- | --- |
| Cc1ccc2c(=O)oc(N(C)C)nc2c1 | 9.69% (inactive) |
| Clc1ccc(-c2cc(C3CCNCC3)[nH]n2)c(Cl)c1 | 28.3% (active) |
| COc1cccc(/C=C(/CC(=O)Nc2ccc(N3CCOCC3)cc2)c2nc3ccccc3s2)c1 | -6.54% (inactive) |
| CC(NC(=O)c1cc(=O)[nH]c2ccccc12)c1ccc(F)cc1F (stereo unspecified) | 0.31% (inactive) |
| CCOC(=O)C1=C(C)NC(C)=C(C(=O)OCC)C1c1ccccn1 | 18.9% (active) |
| CC(C)c1ccc(C(=O)OC2CCOC2=O)cc1 (stereo unspecified) | -10.7% (inactive) |
| Cc1ccc(-c2c[n+](CC(=O)Nc3ccccc3)c3n2CCC3)cc1 | -3.52% (inactive) |
| O=C(NCc1ccco1)C(c1ccncc1)N(C(=O)Cn1nnc2ccccc21)c1ccccc1 (stereo unspecified) | -15.7% (inactive) |
| Clc1ccc(C[n+]2cc(-c3ccccc3)n3c2CCC3)cc1 | -5.39% (inactive) |
| Cc1ccc2nc3n(c(=O)c2c1)CCC3 | -5.32% (inactive) |
| COc1ccccc1C1C2=C(COC2=O)Nc2cc3c(cc21)OCO3 (stereo unspecified) | 3.72% (inactive) |
| CC(NS(=O)(=O)c1ccc(Br)cc1)C(=O)NCC1CCCO1 (stereo unspecified) | -6% (inactive) |
| COC(=O)C(C)Oc1ccc2c(c1)O/C(=C\c1cccc(Br)c1)C2=O (stereo unspecified) | -5.02% (inactive) |
| COc1ccc(NS(=O)(=O)c2ccc(NC(=S)NC(=O)CC(C)C)cc2)cc1 | 24.2% (active) |
| Cc1ccc(C(=O)OCC(=O)NC(=O)Cc2ccccc2)c(O)c1 | -16.1% (inactive) |
| COc1ccccc1Oc1ccc(S(=O)(=O)Nc2cccnc2)cc1 | 27.5% (active) |
| COc1ccc(F)cc1S(=O)(=O)N1CCCCC1 | -5.33% (inactive) |
| O=C(COC(=O)C1CCCCC1)Nc1ccc([N+](=O)[O-])cc1 | 23.9% (inactive) |
| Cc1nonc1NC(=O)c1oc2ccccc2c1C | -9.19% (inactive) |
| Cc1cccc(N(C(=O)c2sc(C)nc2C)C(C(=O)NCC2CCCO2)c2ccccc2)c1 (stereo unspecified) | -10.3% (inactive) |
| CCOC(=O)CNC(=O)/C=C/c1c(Cl)cccc1Cl | 10.2% (inactive) |
| O=S(=O)(c1ccc(OCC(O)CN2CCN(c3ccccc3Cl)CC2)cc1)N1CCOCC1 (stereo unspecified) | 26% (active) |
| CCn1c2ccc(F)cc2c2nnc(SCCN3CCOCC3)nc21 | 77.2% (active) |

| SMILES | inhibition |
| --- | --- |
| O=C(CSc1nnnn1C1CCCC1)N1CCCCC1 | 0.56% (inactive) |
| CN1CCN(c2ccccc2NC(=O)COc2ccc(C3CCCCC3)cc2)CC1 | -0.24% (inactive) |
| CCCCCc1ccc(-c2cn(Cc3ccc4ccccc4c3)nn2)cc1 | 2.3% (inactive) |
| O=C(CSc1nnnn1-c1ccccc1)NCc1ccco1 | -5.34% (inactive) |
| CC(=O)Nc1ccc(S(=O)(=O)N(C)CC(=O)NCCC2=CCCCC2)cc1 | 26.4% (active) |
| Cc1cccc(NC(=O)c2cccc(C(=O)Nc3cccc(C)c3C)n2)c1C | 36.1% (active) |
| COc1ccc(C2=NN(C(=O)c3ccccc3C(=O)O)C(c3ccccc3O)C2)cc1 (stereo unspecified) | 1.53% (inactive) |
| O=C(O)c1ccc(S(=O)(=O)N2CCOCC2)o1 | 1.56% (inactive) |
| Cc1ccccc1CN1C[C@@H]2C[C@@H](c3ccc4nsnc4c3)N3CCC[C@@]23C1=O | -4.53% (inactive) |
| Cc1ccccc1/C=C\c1nc(O)c([N+](=O)[O-])c(=O)[nH]1 | -0.51% (inactive) |
| COc1ccc(OC)c(NC(=O)CN(C)CCOc2ccc(Br)cc2)c1 | 17.7% (inactive) |
| Cc1ccc(C(=O)NCCN2CCOCC2)cc1C | 3.82% (inactive) |
| COc1cccc(NC(=O)CN2CCN(c3nc(-c4cccc(OC)c4)cs3)CC2)c1 | -9.85% (inactive) |
| CCC(C)c1ccccc1NC(=O)CN(C)CC(=O)Nc1ccccc1SC (stereo unspecified) | 31.4% (active) |
| Cc1ccc(O)c(NC(=O)COc2cc(C)ccc2C)c1 | 10.6% (inactive) |
| O=C(OCN1C(=O)c2ccccc2C1=O)/C(=C\c1ccco1)NC(=O)c1ccccc1 | 19% (active) |
| CN(C)CCCN(C(=O)c1ccc(S(=O)(=O)N2CCCCCC2)cc1)c1nc2ccc(Br)cc2s1 | 28.6% (active) |
| CCN(CC)CCN(C(=O)c1ccc(S(=O)(=O)N2CCOCC2)cc1)c1nc2cc3c(cc2s1)OCCO3 | -11.1% (inactive) |
| CCS(=O)(=O)Nc1ccc(C2=NN(S(=O)(=O)c3ccc(F)cc3)C(c3ccco3)C2)cc1 (stereo unspecified) | 1.02% (inactive) |
| Fc1ccc(-c2ccc(-c3nn4c(-c5ccco5)nnc4s3)o2)cc1 | 29% (active) |
| Cc1ccc2nc(Nc3ccccc3)cc(C)c2c1 | -2.1% (inactive) |
| NNC(=O)CSc1nnc(-c2ccccc2)n1-c1ccccc1 | 25.5% (inactive) |
| CCOc1cc(/C=C/c2nc3ccccc3c(=O)[nH]2)cc(Br)c1OC | 19% (inactive) |

| SMILES | inhibition |
| --- | --- |
| COc1cccc(-c2cc(C(=O)N3CCN(c4ccccc4OC)CC3)no2)c1 | -15.8% (inactive) |
| CCOC(=O)C1CSC(CC(=O)Nc2ccc(OCC)cc2)C(=O)N1 (stereo unspecified) | 31.6% (active) |
| O=C(Nc1ccncc1)c1ccc(Cl)c([N+](=O)[O-])c1 | 1.68% (inactive) |
| COc1ccc(-n2nc(C(=O)NCC(=O)N3CCN(c4ccccc4OC)CC3)c3ccccc3c2=O)c(OC)c1 | 1.21% (inactive) |
| O=C(O)c1ccc(NC(=O)c2ccc(COc3ccc(Cl)cc3)o2)cc1 | 15.6% (inactive) |
| N#CC1=C(SCc2ccccc2)NC(=O)C(C#N)C12CCCC2 (stereo unspecified) | -8.17% (inactive) |
| O=C(COc1ccc([N+](=O)[O-])cc1)Nc1cccc(C(=O)Nc2ccccc2C(=O)O)c1 | -9.29% (inactive) |
| O=C(/C=C/c1cccc([N+](=O)[O-])c1)N1CCN(Cc2ccccc2)CC1 | 33.7% (inactive) |
| O=C(CN(C(=O)CNC(=O)c1cccs1)c1cccc(F)c1)NC1CCCCC1 | 7.46% (inactive) |
| COc1cc(NS(=O)(=O)c2ccc(NC(C)=O)cc2)cc(OC)c1 | -5.8% (inactive) |
| CCNc1c(NS(=O)(=O)c2ccc(C3CCCCC3)cc2)c(=O)oc2ccccc12 | 12.2% (inactive) |
| CCOC(CNC(=O)C1CCN(S(=O)(=O)c2ccc3nc4c(c(C(=O)O)c3c2)CC(C)CC4)CC1)OCC (stereo unspecified) | -21.9% (inactive) |
| OC(CNCc1ccc2c(c1)OCO2)COc1ccccc1 (stereo unspecified) | -0.63% (inactive) |
| COc1ccc([N+](=O)[O-])cc1N(CC(O)CN(CC(C)C)CC(C)C)S(=O)(=O)c1ccc(C)cc1 (stereo unspecified) | 21.7% (active) |
| CCC1=Nc2cc(C(=O)NCCN3CCCC3)ccc2Sc2ccc(C)cc21 | -5.13% (inactive) |
| O=C(NCCN1CCOCC1)c1ccc(/C=C2\Sc3ccccc3N(Cc3ccc(F)cc3)C2=O)cc1 | 4.73% (inactive) |
| O=C(CSc1ccc(-c2ccc(Br)cc2)nn1)NCC1CCCO1 (stereo unspecified) | -0.63% (inactive) |
| Oc1ccccc1-c1cc(-c2ccc(Cl)cc2)n[nH]1 | -4.03% (inactive) |
| Cc1ccccc1Nc1nnc(SCC(=O)c2cc3ccccc3o2)s1 | 28% (active) |
| O=C(CN(Cc1ccc(Br)cc1)S(=O)(=O)c1ccccc1)NCc1ccncc1 | 5.84% (inactive) |
| CCC(C(=O)OCC(=O)Nc1ccc(C(=O)Nc2ccc(OC)cc2)cc1)c1ccccc1 (stereo unspecified) | 0.99% (inactive) |
| CC1CC(=O)N(CC(=O)Nc2cccc(Cl)c2)c2ccccc2S1(=O)=O (stereo unspecified) | 0.41% (inactive) |
